According to PubChem BioAssay AID504329 (Southern Research Specialized Biocontainment Screening …, 2011):
Screen size: about 340,000 compounds; about 1,000 (0.29%) were called active. These entries were drawn from the full list. Measured potencies and affinities stand elsewhere. Values without a mark were called inactive. Rule as the data show it: inconclusive = inhibition above about 27% without an active follow-up result; inactive = below that.

Experiment: NS1A inhibition, H1N1 influenza, cell based functional assay (AID 504329)
Conditions: percent inhibition, at 12.5 µM, hits give high values

SMILES	inhibition [%]
C[C@H](CO)N1C[C@H](C)[C@@H](CN(C)Cc2ccc(-c3ccccc3)cc2)Oc2c(NC(=O)Cc3ccccc3)cccc2C1=O	11.9
CC(=O)Nc1ccc(Br)cc1C(=O)C(=O)O	2.32
C=CCc1c(C)[nH]c(=O)[nH]c1=O	-3.62
Cc1noc(C)c1NC(=O)N(C)C[C@H]1Oc2ccc(NC(=O)NC(C)C)cc2C(=O)N([C@H](C)CO)C[C@@H]1C	-14.8
CCCn1c(N)c(C(=O)CSc2nnc3n2CCCCC3)c(=O)n(C)c1=O	-16.1
CC(C)CNS(=O)(=O)c1cc(C(=O)OC2CCOC2=O)c(Cl)cc1Cl (centres undefined)	-8.56
COc1ccccc1CNc1ncccc1[N+](=O)[O-]	-1.95
COc1ccccc1C(CNc1ncccc1[N+](=O)[O-])N(C)C (centres undefined)	-0.51
CC(=O)c1ccc2c(c1)C1C(Cl)C(Sc3ccccc3[N+](=O)[O-])CC1C(C(=O)O)N2 (centres undefined)	27.9
CC(=O)c1ccc2c(c1)C1C(Cl)C(Sc3ccccc3[N+](=O)[O-])CC1C(c1ccccc1)N2 (centres undefined)	-9.68
O=C(CN1CCN(C(=O)c2ccco2)CC1)Nc1ccccc1	0.71
CN(C)c1nc2c(c(=O)[nH]c(=O)n2C)n1CCCc1ccccc1	-3.17
CCc1cccc(CC)c1NC(=O)CN(CC(=O)O)CC(=O)O	5.31
O=C(O)CP(=O)(O)O	-2.09
Cn1c(=O)c2cc(S(=O)(=O)NC(C(=O)N3CCCCCC3)c3ccccc3)ccc2n(C)c1=O (centres undefined)	-3.38
COc1ccccc1-c1cc(C(=O)NC(C)c2ccccc2)no1 (centres undefined)	10.7
Cc1n[nH]c(C)c1Cc1c(F)cccc1Cl	-22.1
CNc1cc(C(F)(F)F)nc(-c2ccccn2)n1	-7.32
O=C(Cc1c(F)cccc1Cl)Nc1ccccn1	-10.5
Clc1ccc(COc2ccccn2)c(Cl)c1	18.9
Nc1nc(N)c(Cc2ccc(Cl)cc2Cl)c(N)n1	-5.28
Cc1nc(N)c(Cc2ccccc2F)c(N)n1	-3.84
N#C/C(=C/c1ccc(-c2ccc(C(=O)O)c(Cl)c2)o1)C(=O)NCC1CCCO1 (centres undefined)	9.84
CN(CC(=O)Nc1ccncc1)S(=O)(=O)c1ccc(Cl)cc1	4.38

SMILES	inhibition [%]
CC(C)S(=O)(=O)c1cnc(N2CCOCC2)nc1N	-0.07
Cc1cc(C(=O)CSc2nnc(N)s2)c(C)n1Cc1cccs1	-7.01
CCS(=O)(=O)N(CC(=O)Nc1cccc2ccccc12)c1ccc(OC)cc1	-2
CC(=O)Nc1ccc(NC(=O)C(NS(=O)(=O)c2cccc3nsnc23)C(C)C)cc1 (centres undefined)	4.6
Cc1ccc(-c2cn(C[C@H]3CC[C@@H]([C@@H]4CC[C@H](Cn5cc(-c6ccc(C)cc6)nn5)O4)O3)nn2)cc1	1.46
c1ccc(-c2cn(C[C@H]3CC[C@@H]([C@@H]4CC[C@H](Cn5cc(-c6ccccc6)nn5)O4)O3)nn2)cc1	1.07
c1cncc(-c2cn(C[C@H]3CC[C@H](Cn4cc(-c5cccnc5)nn4)O3)nn2)c1	-19.1
c1cncc(-c2cn(C[C@H]3CC[C@@H]([C@@H]4CC[C@H](Cn5cc(-c6cccnc6)nn5)O4)O3)nn2)c1	-3.65
COc1ccc(-c2cc(C#N)nc(NN)n2)cc1	4.09
N/C(CSc1ccccn1)=N\OCc1c(Cl)cccc1Cl	-0.92
Cc1ccc(CNC(=O)CSc2ccc(-c3ccco3)nn2)cc1	0.95
CCC(=O)Nc1cc(-c2nn(CC(=O)N3CCCCC3)c(=O)c3ccccc23)ccc1N1CCOCC1	-7.33
C=CC[C@H]1C=C[C@@H](C(C(=O)OC)C(=O)OC)CN1C(C)=O	-4.78
COCCOC(=O)c1c(NC(=O)COC(=O)Cc2cccc(OC)c2)sc(C(N)=O)c1C	6.16
C/C(=N/NC(=O)c1cc2ccccc2cc1O)c1ccco1	-9.07
C/C(=N\NC(=O)c1cc(Br)ccc1O)c1cccs1	0.04
O=C(N/N=C/c1ccccn1)c1cc(Br)ccc1O	-2.68
C/C(=N\NC(=O)c1cc2ccccc2cc1O)c1cccs1	-6
CN1CCc2cc3c(c4c2C1CC41CCC(=NO)CC1)OCO3 (centres undefined)	4.88
C=CCOC(=O)C1=C[C@H](C2CC2)[C@@H](CCCO)[C@H](OCC)O1	-9.11
CC(C)/C=C/C(=O)N1CCCC(N2CCN(c3ccccc3F)CC2)C1 (centres undefined)	-4.31
COc1ccc(OC)c(NC(=O)CSc2nn3c(=O)c(C)nnc3s2)c1	12.7
Cc1nnc2sc(SCc3ccccc3Cl)nn2c1=O	-4.7
COc1ccccc1NC(=O)CSc1nnc(C)s1	4.51

SMILES	inhibition [%]
Cc1ccccc1CSc1nn2c(=O)c(C)nnc2s1	-4.51
O=C(/C=N/O)NCc1ccncc1	-2.91
O=C(CC(NS(=O)(=O)c1ccc(Cl)cc1)c1ccco1)NCc1ccco1 (centres undefined)	-0.25
Cc1ccccc1NC(=S)N(Cc1cccnc1)Cc1ccco1	17
Cc1cc(C(=O)NCCCOC(C)C)c2ccccc2n1	5.34
COc1ccc(-c2csc(NC(=O)CCCc3nc4ccccc4c(=O)[nH]3)n2)cc1OC	0.34
N#Cc1ccc(CSc2nnc3[nH]c(=O)cc(N)n23)cc1	-7.19
O=C(COc1ncnc2ccccc12)NC1CCCCC1	9.63
COc1ccc(CC(=O)NC(C)c2nnc(SCC(=O)Nc3cc(C)ccc3OC)n2C)cc1 (centres undefined)	-9.49
Cc1cccc(/C=N/Nc2nncc3ccccc23)c1	3.05
O=c1cnnc(N/N=C/c2ccccn2)[nH]1	20.5
Cc1csc(N/N=C/c2ccccn2)n1	7.11
C(=N\Nc1nncc2ccccc12)/c1ccccc1	-20.6
C(=N\Nc1nc2ccccc2[nH]1)/c1ccccn1	17.1
O=C(N/N=C/c1ccccn1)c1ccc(N/N=C/c2ccccn2)cc1	1.09
C=CCn1c(SCC(=O)NCc2ccc3c(c2)OCO3)nnc1C1COc2ccccc2O1 (centres undefined)	-2.53
CCC(C)[C@H](NC(=O)N1CCn2c1nc1ccccc12)C(=O)NCCc1ccccc1 (some centres undefined)	4.3
COc1cccc(-c2ccc(NC(=O)C3CCCN(CCCn4nc(C)cc4C)C3)cc2)c1 (centres undefined)	3.69
N#Cc1c(C(F)(F)F)cc(-c2ccccc2)n(N)c1=O	-8.39
O=C(Nc1ccon1)c1ccc(Cl)c(S(=O)(=O)N2CCCCC2)c1	-6.8
S=c1[nH]nc(C2CCCCC2)n1/N=C/c1ccccn1	-8.07
CCc1n[nH]c(=S)n1/N=C/c1ccccn1	-4.28
COc1cccc(CNC(=O)CSc2ccc(-c3ccco3)nn2)c1	-0.85
O=C(CSc1ccc(-c2ccccn2)nn1)NCc1ccccc1	1.11

SMILES	inhibition [%]
Cc1ccc(CNC(=O)CSc2ccc(-c3ccccn3)nn2)cc1	14.6
COc1cccc(CNC(=O)CSc2ccc(-c3cccs3)nn2)c1	5.92
O=C(O)C1CCCCC1C(=O)Nc1ccc(S(=O)(=O)N2CCCCC2)cc1 (centres undefined)	4.7
CCCC(C)C1(CC)C(=O)NC(=O)N=C1N (centres undefined)	-9.22
O=C(NCc1cccnc1)c1ccccc1NS(=O)(=O)c1ccccc1	-3.37
CCOC(=O)C1CCCN(c2c(N3CCN(c4ccccn4)CC3)c(=O)c2=O)C1 (centres undefined)	6.61
CCCCCOc1ccc(C(=O)NCCC(=O)NCCCC(=O)OCC)cc1	-5.18
CC1(C)CC(=O)C2=C(C1)Nc1ccccc1NC2c1ccc(F)c(F)c1 (centres undefined)	-6.87
Cc1[nH][nH]c(=O)c1C(c1c(C)[nH][nH]c1=O)c1cn(Cc2ccc(Cl)c(Cl)c2)c2ccccc12	17.4
O=C(O)Cc1cn(Cc2ccc(F)cc2)c2ccccc12	5.18
COc1ccc(CNc2nc3ccccc3n2CCN2CCCCC2)cc1	8.37
CCN(CC)c1ccc(CNc2nc3ccccc3n2CCN2CCOCC2)cc1	5.53
CC(C)C[C@@H](CNCC(=O)[C@H](CC(C)C)NC(=O)c1[nH]cnc1C(=O)N[C@H](CN)CC(C)C)NC(=O)c1nc[nH]c1C(=O)N[C@@H](Cc1ccccc1)C(=O)O	-21.2
COC(=O)c1scc(C)c1NC(=O)c1ccccc1F	-2.27
COc1cccc(OC)c1C(=O)Nc1nnc(-c2ccc(F)cc2)s1	-7.27
CCN(CC)c1ccc2nc3ccccc3[n+](CC)c2c1	25.1
CCN(CC)c1ccc(/C=N/N(c2ccccc2)c2ccccc2)c(O)c1	-0.39
N#Cc1nc(COc2cccc(Cl)c2)oc1N1CCN(c2ccccc2)CC1	-10.8
CC(=O)Nc1c(O)c2ccccc2[nH]c1=O	-0.37
O=C1C(c2c(O)[nH]c3ccccc23)=Nc2ccccc21	4.56
COc1ccc(CCNC(=O)c2ccc(CS(=O)(=O)Cc3cccc(C)c3)o2)cc1OC	1.57
O=C(CN1C(=O)c2ccccc2C1=O)Nc1cccc(Cl)c1	-5.21
